The results in this text go back to PubChem BioAssay (EPA / NIEHS).

Results filed as inconclusive are left out. The source made the active and inactive calls. The calls were made as follows, unless noted: active = hit-call score of the fitted dose curve at least 0.9, where 1 is the maximum; inactive = score below 0.9.

The term AC50 denotes the midpoint of the concentration-response curve, whichever way the signal moves.

The nature of assay [1]: ATG_TAL_CIS: Attagene CIS-FACTORIAL HepG2 Assay for human TAL Basal Promoter (AID 2282966).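 Also: background control endpoint measuring basal TAL promoter reporter mRNA not a specific factor.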 To be noted: HepG2 Attagene cis-factorial TAL promoter reporter; actives raise or lower the signal. The gist of the method:
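Steps: transfect HepG2 with multiple reporter transcription units; dose 24 h; isolate RNA, reverse-transcribe, PCR-amplify, label with 6-FAM, digest with HpaI; resolve by capillary electrophoresis. Bidirectional fitting against DMSO baseline.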

Assay [2] in a line: ATG_TGFb_CIS: Attagene CIS-FACTORIAL HepG2 Assay for human Transforming Growth Factor (TGF) (AID 2282967). To be noted: HepG2 Attagene CIS TGFb reporter, mRNA transcription; actives raise or lower the signal. The gist of the method: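 Liver HepG2 line, cis-factorial reporter panel, 24 h dosing. Quantitation: RT-PCR products labeled with 6-FAM, cut with HpaI, resolved by capillary electrophoresis; DMSO-referenced bidirectional analysis.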

Assay [3] in a line: ATG_VDRE_CIS: Attagene CIS-FACTORIAL HepG2 Assay for human Vitamin D Receptor Element (VDRE) (AID 2282968). Particulars: HepG2 VDRE cis-reporter transcription, actives raise or lower the signal. The gist of the method:
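Cell-based multiplexed reporter format in human liver HepG2 cells, 24 h post-dose. Fluorescence from capillary electrophoresis of reporter cDNA gives the signal, with DMSO as negative control and baseline.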

Assay [4] deals with X-box-binding protein 1 (Homo sapiens) (UniProt P17861). Put plainly: ATG_Xbp1_CIS: Attagene CIS-FACTORIAL HepG2 Assay for human X-box Binding Protein 1 (XBP1) (AID 2282972). Particulars: HepG2 XBP1 cis-element reporter, Attagene multiplex; actives raise or lower the signal. The method, boiled down:
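HepG2, transient MRTU transfection (cis-promoter driven), 24 h compound exposure. Total RNA → oligo(dT) RT → PCR → 6-FAM labeling → HpaI cut → CE. Bidirectional fit vs DMSO.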

For assay [5], the target named is Oxysterols receptor LXR-beta (Homo sapiens) (UniProt P55055). Put plainly: ATG_LXRb_TRANS: Attagene TRANS-FACTORIAL HepG2 Assay for human Liver X Receptor beta (LXRb) (AID 2282981; active = hit-call score of the fitted dose curve at least 0.9, where 1 is the maximum). To be noted: HepG2 Attagene TRANS GAL4-LXRb reporter, mRNA. The method, boiled down:
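Gain-of-signal mRNA reporter endpoint, DMSO as negative control. Transiently transfected HepG2 cells carrying the NR-Gal4 chimera and GAL4-UAS reporter units were treated 24 h; transcripts quantified by RT-PCR and capillary electrophoresis fluorescence.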

The target in assay [6] is Hepatocyte nuclear factor 4-alpha (Homo sapiens) (UniProt P41235). Put plainly: ATG_HNF4a_TRANS: Attagene TRANS-FACTORIAL HepG2 Assay for human Hepatocyte Nuclear Factor 4 alpha (HNF4a) (AID 2282982; active = hit-call score of the fitted dose curve at least 0.9, where 1 is the maximum). To be noted: HepG2 HNF4a transactivation reporter, mRNA readout. The gist of the method: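 Gain-of-signal mRNA induction, relative to DMSO vehicle, was read after 24 h compound treatment of HepG2 cells bearing transfected GAL4-UAS reporters. Detection used RT-PCR, 6-FAM primer extension and capillary electrophoresis.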
Chain of Hepatocyte nuclear factor 4-alpha (Homo sapiens) (P41235 whole entry, looked up, the tested form may be a part): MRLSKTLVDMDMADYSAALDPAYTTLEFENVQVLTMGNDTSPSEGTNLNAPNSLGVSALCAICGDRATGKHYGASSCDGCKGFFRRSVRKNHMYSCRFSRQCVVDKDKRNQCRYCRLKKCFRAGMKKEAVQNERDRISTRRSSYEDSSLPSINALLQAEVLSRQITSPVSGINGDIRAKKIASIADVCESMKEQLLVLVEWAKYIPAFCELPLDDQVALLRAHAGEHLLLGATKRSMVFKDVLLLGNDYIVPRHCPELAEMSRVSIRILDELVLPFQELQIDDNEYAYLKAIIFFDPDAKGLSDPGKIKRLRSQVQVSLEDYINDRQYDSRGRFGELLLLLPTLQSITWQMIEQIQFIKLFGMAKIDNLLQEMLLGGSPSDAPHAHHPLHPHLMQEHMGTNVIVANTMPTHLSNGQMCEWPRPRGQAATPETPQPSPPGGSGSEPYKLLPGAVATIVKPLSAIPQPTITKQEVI

The nature of assay [7]: ATG_M_06_TRANS: Attagene TRANS-FACTORIAL HepG2 Assay for M06 Transcription Factor (Internal Marker) (AID 2282983; active = hit-call score of the fitted dose curve at least 0.9, where 1 is the maximum). Particulars: HepG2 Attagene TRANS M06 internal marker reporter. The method, boiled down:
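Internal-marker background readout from a multiplexed TRANS reporter system in HepG2; 24 h dosing; mRNA induction quantified by RT-PCR plus capillary electrophoresis fluorescence; DMSO as negative control and baseline.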

The target of assay [8] is Transcriptional activator Myb (Homo sapiens) (UniProt P10242). As to the kind of experiment: ATG_Myb_CIS: Attagene CIS-FACTORIAL HepG2 Assay for human Myeloblastosis (Myb) Proto-Oncogene Transcription Factor (AID 2282986). To be noted: HepG2 Attagene CIS-FACTORIAL Myb reporter transcription; actives raise or lower the signal. The method, boiled down: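 HepG2 cells were transiently transfected with cis-regulated multiple reporter transcription units reflecting endogenous Myb activity, then exposed to compound for 24 hours. Reporter mRNA was measured by RT-PCR with capillary electrophoresis; bidirectional fitting versus DMSO baseline.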
Chain of Transcriptional activator Myb (Homo sapiens) (P10242 whole entry, looked up): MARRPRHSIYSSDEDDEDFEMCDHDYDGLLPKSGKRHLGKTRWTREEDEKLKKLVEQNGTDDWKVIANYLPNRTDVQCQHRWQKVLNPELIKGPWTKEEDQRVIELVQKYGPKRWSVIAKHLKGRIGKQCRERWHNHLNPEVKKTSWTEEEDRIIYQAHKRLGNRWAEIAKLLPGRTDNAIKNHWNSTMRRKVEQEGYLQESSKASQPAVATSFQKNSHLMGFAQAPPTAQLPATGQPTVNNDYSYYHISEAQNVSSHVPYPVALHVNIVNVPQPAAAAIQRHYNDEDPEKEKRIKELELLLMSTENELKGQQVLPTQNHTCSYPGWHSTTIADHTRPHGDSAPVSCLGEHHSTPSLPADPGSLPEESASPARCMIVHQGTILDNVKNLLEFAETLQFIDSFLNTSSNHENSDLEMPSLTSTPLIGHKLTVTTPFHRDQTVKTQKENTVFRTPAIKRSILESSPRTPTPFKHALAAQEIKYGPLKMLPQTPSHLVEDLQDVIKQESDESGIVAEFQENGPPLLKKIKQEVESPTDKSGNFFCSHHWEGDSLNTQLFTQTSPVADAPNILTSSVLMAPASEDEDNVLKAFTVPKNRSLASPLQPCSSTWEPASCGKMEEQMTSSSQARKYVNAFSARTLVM

Assay [9] addresses Nuclear respiratory factor 1 (Homo sapiens) (UniProt Q16656). As to the kind of experiment: ATG_NRF1_CIS: Attagene CIS-FACTORIAL HepG2 Assay for human Nuclear Respiratory Factor 1 (NRF1) Orphan Gene (AID 2282987). To be noted: HepG2 NRF1 cis-element reporter, Attagene multiplex; actives raise or lower the signal. The method, boiled down: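 HepG2 cells transiently transfected with multiple reporter transcription units under cis-regulatory promoter control, so endogenous transcription-factor activity is read. After 24 h compound exposure, reporter mRNA quantified by RT-PCR, fluorescent labelling, HpaI digestion and capillary electrophoresis; bidirectional fitting versus DMSO.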

Assay [10] in a line: ATG_M_32_TRANS: Attagene TRANS-FACTORIAL HepG2 Assay for M32 Transcription Factor (Internal Marker) (AID 2282984; active = hit-call score of the fitted dose curve at least 0.9, where 1 is the maximum;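 also: transcript level of a background control reporter unit measured by RT-PCR and capillary electrophoresis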). To be noted: HepG2 Attagene TRANS M32 internal marker reporter. The gist of the method: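 Capillary electrophoresis of 6-FAM-labelled reporter fragments gives the signal; data fitted for gain over DMSO negative control. Source: HepG2 cells bearing transient multiple reporter transcription units, 24 h exposure.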

A short description of assay [11]: ATG_GAL4_TRANS: Attagene TRANS-FACTORIAL HepG2 Assay for GAL4 (Internal Marker) (AID 2282976; active = hit-call score of the fitted dose curve at least 0.9, where 1 is the maximum). Particulars: HepG2 Attagene TRANS GAL4 internal marker reporter. The gist of the method: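 Liver HepG2 line bearing multiplexed GAL4-UAS reporter constructs; 24 h chemical treatment. Transcripts were quantified as fluorescent fragments on capillary electrophoresis after RT-PCR and HpaI cut, with activity fitted upward from DMSO.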

In assay [12] the target is Bile acid receptor (Homo sapiens) (UniProt Q96RI1). Put plainly: ATG_FXR_TRANS: Attagene TRANS-FACTORIAL HepG2 Assay for Farnesoid X Receptor (FXR) (AID 2282979; active = hit-call score of the fitted dose curve at least 0.9, where 1 is the maximum;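 also: hits raise reporter mRNA above DMSO so AC50 marks FXR activation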). To be noted: HepG2 Attagene TRANS FXR-GAL4 reporter transcription. The gist of the method:
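After 24 h chemical treatment of transfected HepG2 cells, GAL4-UAS reporter transcripts driven by an exogenous FXR-GAL4 fusion were measured by RT-PCR and capillary electrophoresis. Increases over DMSO were fitted.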

Assay [13] addresses Estrogen-related receptor gamma (Homo sapiens) (UniProt P62508). As to the kind of experiment: ATG_ERRg_TRANS: Attagene TRANS-FACTORIAL HepG2 Assay for human Estrogen-Related Receptor gamma (ERRg) (AID 2282977; active = hit-call score of the fitted dose curve at least 0.9, where 1 is the maximum;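 also: hits increase reporter signal over DMSO so potencies reflect activators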). Particulars: HepG2 Attagene TRANS reporter, ERRg transactivation. The gist of the method:
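HepG2 cells transiently transfected with multiplexed GAL4-UAS reporter units and chimeric NR-Gal4 constructs were exposed to test chemicals for 24 h. Reporter mRNA was measured by RT-PCR, 6-FAM primer extension, HpaI digestion and capillary electrophoresis; gain-of-signal versus DMSO.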

Assay [14] addresses Nuclear receptor subfamily 4 group A member 2 (Homo sapiens) (UniProt P43354). Put plainly: ATG_NURR1_TRANS: Attagene TRANS-FACTORIAL HepG2 Assay for human Nuclear Receptor Related Protein 1 (NURR1) (AID 2282985; active = hit-call score of the fitted dose curve at least 0.9, where 1 is the maximum). To be noted: HepG2 Attagene TRANS reporter, mRNA readout. The gist of the method:
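HepG2 / transient MRTU transfection / 24 h compound exposure / RT-PCR + CE fluorescence of reporter mRNA / gain-of-signal vs DMSO.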

Chain of Oxysterols receptor LXR-beta (Homo sapiens) (P55055 whole entry, looked up, the tested form may be a part): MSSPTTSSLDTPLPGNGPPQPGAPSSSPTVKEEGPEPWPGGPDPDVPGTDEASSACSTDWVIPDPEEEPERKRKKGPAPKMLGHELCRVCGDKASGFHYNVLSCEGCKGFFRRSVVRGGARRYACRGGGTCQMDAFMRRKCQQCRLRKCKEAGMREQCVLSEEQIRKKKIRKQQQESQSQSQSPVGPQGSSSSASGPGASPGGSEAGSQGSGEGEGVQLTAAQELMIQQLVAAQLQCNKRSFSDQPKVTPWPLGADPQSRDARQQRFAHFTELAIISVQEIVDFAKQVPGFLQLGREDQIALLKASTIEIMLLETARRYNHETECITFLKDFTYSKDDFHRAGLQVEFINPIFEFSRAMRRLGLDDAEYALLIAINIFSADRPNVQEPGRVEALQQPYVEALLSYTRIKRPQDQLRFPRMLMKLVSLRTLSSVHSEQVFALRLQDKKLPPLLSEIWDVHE
Chain of Bile acid receptor (Homo sapiens) (Q96RI1 whole entry, looked up, the tested form may be a part): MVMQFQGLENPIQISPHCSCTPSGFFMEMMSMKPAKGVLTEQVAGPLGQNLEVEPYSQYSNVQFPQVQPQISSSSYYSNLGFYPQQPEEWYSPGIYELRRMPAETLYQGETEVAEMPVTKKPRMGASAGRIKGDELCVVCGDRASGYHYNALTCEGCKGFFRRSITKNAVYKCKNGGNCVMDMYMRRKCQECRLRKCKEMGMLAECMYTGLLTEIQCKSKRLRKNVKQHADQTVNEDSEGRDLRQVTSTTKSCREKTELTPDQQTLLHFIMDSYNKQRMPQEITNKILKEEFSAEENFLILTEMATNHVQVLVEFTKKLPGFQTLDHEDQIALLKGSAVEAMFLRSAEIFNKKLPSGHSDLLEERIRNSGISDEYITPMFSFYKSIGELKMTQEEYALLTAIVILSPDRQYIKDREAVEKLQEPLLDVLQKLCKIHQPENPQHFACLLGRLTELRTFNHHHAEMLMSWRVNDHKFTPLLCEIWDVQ
Chain of X-box-binding protein 1 (Homo sapiens) (P17861 whole entry, looked up): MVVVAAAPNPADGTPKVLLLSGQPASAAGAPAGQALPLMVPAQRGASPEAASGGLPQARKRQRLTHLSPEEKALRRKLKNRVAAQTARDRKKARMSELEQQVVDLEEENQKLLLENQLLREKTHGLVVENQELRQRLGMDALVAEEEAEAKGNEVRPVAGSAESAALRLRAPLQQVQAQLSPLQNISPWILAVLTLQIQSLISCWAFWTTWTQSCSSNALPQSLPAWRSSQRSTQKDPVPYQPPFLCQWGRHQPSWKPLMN
Chain of Nuclear respiratory factor 1 (Homo sapiens) (Q16656 whole entry, looked up): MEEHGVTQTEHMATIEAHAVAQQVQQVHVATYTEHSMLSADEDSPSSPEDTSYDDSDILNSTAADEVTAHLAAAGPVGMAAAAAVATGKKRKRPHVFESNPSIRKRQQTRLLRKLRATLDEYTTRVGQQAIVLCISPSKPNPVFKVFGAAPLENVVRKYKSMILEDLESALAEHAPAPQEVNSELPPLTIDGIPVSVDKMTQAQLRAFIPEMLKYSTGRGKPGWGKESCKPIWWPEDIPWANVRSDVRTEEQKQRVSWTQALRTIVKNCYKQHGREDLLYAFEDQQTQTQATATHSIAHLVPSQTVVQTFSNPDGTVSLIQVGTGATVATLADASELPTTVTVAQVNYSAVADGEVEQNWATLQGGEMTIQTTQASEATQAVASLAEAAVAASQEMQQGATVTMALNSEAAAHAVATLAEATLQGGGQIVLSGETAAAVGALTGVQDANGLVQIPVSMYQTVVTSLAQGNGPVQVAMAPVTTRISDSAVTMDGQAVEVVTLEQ
Chain of Nuclear receptor subfamily 4 group A member 2 (Homo sapiens) (P43354 whole entry, looked up): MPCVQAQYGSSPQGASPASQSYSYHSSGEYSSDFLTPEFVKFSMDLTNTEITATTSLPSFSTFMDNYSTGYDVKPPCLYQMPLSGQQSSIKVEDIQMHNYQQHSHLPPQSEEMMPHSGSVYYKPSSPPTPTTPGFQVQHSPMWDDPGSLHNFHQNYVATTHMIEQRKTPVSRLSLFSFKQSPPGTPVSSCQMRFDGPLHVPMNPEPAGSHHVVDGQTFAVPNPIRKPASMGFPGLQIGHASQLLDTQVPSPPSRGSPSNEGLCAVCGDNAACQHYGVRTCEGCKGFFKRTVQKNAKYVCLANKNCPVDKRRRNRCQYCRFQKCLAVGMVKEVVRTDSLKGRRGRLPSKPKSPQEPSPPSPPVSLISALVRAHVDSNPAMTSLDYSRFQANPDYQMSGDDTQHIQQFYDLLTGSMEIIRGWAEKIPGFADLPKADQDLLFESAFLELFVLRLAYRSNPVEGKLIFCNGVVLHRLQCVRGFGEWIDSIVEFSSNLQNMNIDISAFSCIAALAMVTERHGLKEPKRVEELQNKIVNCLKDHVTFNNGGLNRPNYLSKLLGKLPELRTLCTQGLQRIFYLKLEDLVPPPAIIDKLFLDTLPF
Chain of Estrogen-related receptor gamma (Homo sapiens) (P62508 whole entry, looked up, the tested form may be a part): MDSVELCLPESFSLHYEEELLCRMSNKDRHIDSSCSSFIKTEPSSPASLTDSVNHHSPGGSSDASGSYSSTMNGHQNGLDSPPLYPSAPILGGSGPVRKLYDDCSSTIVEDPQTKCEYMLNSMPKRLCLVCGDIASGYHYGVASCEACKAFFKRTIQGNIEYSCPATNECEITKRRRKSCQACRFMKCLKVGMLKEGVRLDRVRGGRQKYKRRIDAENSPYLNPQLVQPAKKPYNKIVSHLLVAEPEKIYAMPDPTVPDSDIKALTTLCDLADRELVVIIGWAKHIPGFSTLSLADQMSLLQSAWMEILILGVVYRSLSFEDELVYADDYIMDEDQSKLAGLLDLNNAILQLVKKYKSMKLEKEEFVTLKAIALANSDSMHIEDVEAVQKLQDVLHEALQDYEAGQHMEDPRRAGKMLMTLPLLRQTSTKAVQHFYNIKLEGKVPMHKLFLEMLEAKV

Turning to `O=C(O)c1cc2ccccc2nc1C(=O)O`, the call in assay [1], in assay [2], in [3], in assay [4], in assay [5] and in assay [6] was inactive. Also, the result in assay [7], in assay [8] and in [9] was inactive.

With `C=CC(=O)OCCOC(=O)C=C`, the result in assay [1], in assay [2], in assay [4], in [5], in assay [6] and in assay [7] was inactive. Moreover, the compound was classed as inactive in assay [10], in assay [8] and in assay [9]. Moreover, the AC50 in [3] is 10.5 µM (active).

Turning to `COc1ccc([C@@H]2CC(=O)c3c(O)cc(O[C@@H]4O[C@H](CO[C@@H]5O[C@@H](C)[C@H](O)[C@@H](O)[C@H]5O)[C@@H](O)[C@H](O)[C@H]4O)cc3O2)cc1OC`, the compound was called inactive in assay [1], in assay [2], in assay [3], in [4], in [11] and in assay [12]. Also, the compound was called inactive in assay [7] and in assay [8].

As for `O=S(=O)(O)CC(O)CCl` (stereo not given), the compound was classed as inactive in [1], in assay [2], in assay [3], in assay [4], in [11] and in assay [5]. Moreover, the outcome in assay [6], in assay [7], in assay [10], in assay [8] and in assay [9] was inactive.

For the compound `O=Cc1ccc(CO)o1`, the result in assay [1], in [2], in [3], in assay [4], in assay [13] and in assay [12] was inactive. The outcome in [6], in assay [7], in [10], in assay [14] and in assay [9] was inactive.

As for `CCCCCC/C=C\CCCCCCCC(=O)O`, the call in [1], in assay [2], in assay [3], in assay [4], in [11] and in [12] was inactive. In addition, the result in [6], in assay [7], in assay [14], in assay [8] and in assay [9] was inactive.
